The values below come from ChEMBL document CHEMBL3988442, “University of Dundee, Small-Polar-MMV Screening Library” (2021).

SMILES strings stand for the structures. About 13,000 (27%) of roughly 48,000 compounds showed an effect of 50% or more. This is one part of the list.

The test deals with Wolbachia pipientis. The test is described as follows: Anti-Wolbachia Cell-Based Screen. The class given is functional. Also on record: scale not given: in the data most compounds retested in dose-response had high values. The note with it: 5 µM.
Consider `Cc1nc(CN2CC[C@H](OCC3CC3)[C@@H]2Cc2cccnc2)cs1.O=C(O)C(F)(F)F.O=C(O)C(F)(F)F`, for which the “Percent Effect” value came out at 110.4%.

Consider `CC(=O)N1CCC(C)(c2cc[nH]n2)CC1`, for which the “Percent Effect” value is given as 158.8%.

On to `O=C(O)C(F)(F)F.O=C(O)C(F)(F)F.O=C(O)C(F)(F)F.O=C(c1ccncc1)N1CCN(Cc2cccnc2)c2ncccc2C1`, for which the “Percent Effect” value is listed as 105.3%.

`CCn1cnnc1CCNC(=O)CCNC(=O)c1ccccc1F`: the “Percent Effect” value was 3.625%.

Take `Cc1cnc(NC2CCN(CC(=O)Nc3ccccc3)CC2)nc1C`: the “Percent Effect” value is reported as 3.522%.

For `COc1ccc(C(C)NS(=O)(=O)c2ccc3c(c2)CCC(=O)N3)cc1F` (stereo not drawn), the “Percent Effect” value is 13.2%.

As to `CC(C#N)CSc1ccccc1NCC(=O)NCc1ccccc1` (stereo not drawn), the “Percent Effect” value is on record as 17.5%.

As for `O=C(O)C(F)(F)F.c1cnn(Cc2cn3c(n2)CN(Cc2nccs2)CC3)c1`, the “Percent Effect” value turned out to be 25.66%.

Turning to `Cc1nc(C)n(CC2CN(CCc3cccs3)CCO2)n1` (stereo not drawn), the “Percent Effect” value is reported as -47.87%.

For `O=C(O)C(F)(F)F.O=S(=O)(C1CC1)N1CCOCC2(CCN(c3ccccn3)C2)C1` (stereo not drawn), the “Percent Effect” value is given as 8.73%.

Regarding `CCOc1ccc(Cl)cc1C(C(=O)O)N1CCOCC1` (stereo not drawn), the “Percent Effect” value worked out at -18.5%.

For the compound `O=C(O)C(F)(F)F.O=C(O)C(F)(F)F.c1ccc(OCc2nnc3n2CCN(CC2CCOCC2)C3)nc1`, the “Percent Effect” value was 15.11%.

With `COCCOCC(=O)N(C)Cc1ccc(OCc2cccs2)cc1`, the “Percent Effect” value is on record as 0.8009%.

With `Cn1c(C(=O)N2CCc3[nH]cnc3C2C(=O)O)ccc1-c1ccccc1` (stereo not drawn), the “Percent Effect” value is recorded as 10.75%.

In the case of `Cc1cc(=O)n2nc(Oc3cccc(C(N)=O)c3)sc2n1`, the “Percent Effect” value is 92.57%.

Take `NC(=O)CCSCc1cc(Br)cc2cccnc12`: the “Percent Effect” value is reported as -18.43%.

`O=C1c2cc(Br)cc(Br)c2OCC1(CN1CCCC1)CN1CCCC1`: the “Percent Effect” value worked out at 108.8%.

For the compound `CC(=O)N1CCCC1c1nccnc1NCc1cccnc1` (stereo not drawn), the “Percent Effect” value is listed as 106.4%.

As to `CCN(C(=O)c1ccc2nncn2c1)C(C)Cc1ccc(OC)cc1` (stereo not drawn), the “Percent Effect” value is 0.4912%.

On to `Cc1ccn(CCC(=O)NCc2ccc(C)o2)n1`, for which the “Percent Effect” value worked out at 96.24%.

As to `COc1cccc(-n2c(SCC(=O)O)nnc2-c2cn[nH]c2)c1`, the “Percent Effect” value is 1.781%.

Consider `CCOc1ncccc1C(=O)N1CCCC1c1c(C)nn(C)c1Cl` (stereo not drawn), for which the “Percent Effect” value is 122.7%.

Regarding `O=C(NC1CC1)C1CN(C(=O)c2cnccn2)C1`, the “Percent Effect” value is given as -10.02%.

As to `Cc1noc(C)c1C(=O)N1CCC2(CC1)CC(Oc1ccccc1)CO2` (stereo not drawn), the “Percent Effect” value is listed as -6.513%.

For `Cc1ccc(C(C(=O)N2CCN(C(=O)c3ccc[nH]3)CC2)N(C)C)cc1` (stereo not drawn), the “Percent Effect” value is on record as 1.987%.

Turning to `CCOc1ncccc1C(=O)N1CCCC(c2nncn2C)C1` (stereo not drawn), the “Percent Effect” value is given as 139.9%.

For the compound `OC[C@@H]1CCCN1c1ccc(-c2nc(COc3ccccc3)no2)cn1`, the “Percent Effect” value is -5.727%.

Consider `Cc1nccc(-c2ccccc2)c1C(=O)N1CCC2(CN(C)C(=O)O2)C1` (stereo not drawn), for which the “Percent Effect” value is reported as -8.281%.

Regarding `Cc1nc2c(c(=O)n1C)CN(C(=O)C1CCN(C(=O)C3CCC3)CC1)C2`, the “Percent Effect” value is given as -3.258%.

With `CCCN1CCC(Cc2noc(-c3cccnc3OC)n2)CC1`, the “Percent Effect” value is on record as 111%.

Turning to `CCC1=N[C@@]2(CC[C@@H]3CN(Cc4ccccc4F)C[C@@H]32)C(=O)N1CC.O=C(O)C(F)(F)F`, the “Percent Effect” value is -10.67%.

Consider `CC(C(=O)Nc1ccc(N2CCCC2)nc1)n1cccn1` (stereo not drawn), for which the “Percent Effect” value amounted to 93.36%.

As for `Cc1ccc(-c2cc(C(=O)NCC3CCOC3)n[nH]2)s1` (stereo not drawn), the “Percent Effect” value stood at -13.79%.

As to `Cc1cc(C)n2c(CCCNS(=O)(=O)c3ccc(F)cc3)nnc2n1`, the “Percent Effect” value stood at 115.4%.

Consider `Cn1ccnc1C(=O)N[C@@H]1CN(CC2CCOCC2)[C@@H]2CCCO[C@@H]21.O=C(O)C(F)(F)F`, for which the “Percent Effect” value is 97.93%.

Regarding `CCn1nc(C)c(CNCCn2cc(C)cn2)c1C`, the “Percent Effect” value was -3.614%.

Consider `CC(C)c1ncc2c(n1)CN(Cc1nc(-c3cccs3)no1)CC2`, for which the “Percent Effect” value was found to be 1.311%.

As to `CCN1CC(C(=O)NCc2nc(C3CCCCC3)no2)CC1=O` (stereo not drawn), the “Percent Effect” value amounted to -30.34%.

`O=S(=O)(Cc1ccc(F)cc1)NCc1ccco1`: the “Percent Effect” value was 9.126%.

Regarding `CC(C)N(CC(N)=O)Cc1cccc(Br)c1`, the “Percent Effect” value was -7.902%.

Turning to `CC1N(C)C(=O)COC12CCN(Cc1ccsc1)CC2.O=C(O)C(F)(F)F` (stereo not drawn), the “Percent Effect” value is reported as -20.67%.

Consider `CC(C)N(CCSc1ncnc2[nH]ncc12)C(C)C`, for which the “Percent Effect” value amounted to -23.68%.

Turning to `Cc1noc([C@@H]2CC[C@@H]3[C@@H](CCN3S(=O)(=O)c3cccnc3)O2)n1.O=C(O)C(F)(F)F`, the “Percent Effect” value is listed as 4.369%.

As for `Fc1cccc(-c2nc(CN3CCOC(Cn4cccn4)C3)co2)c1` (stereo not drawn), the “Percent Effect” value was 1.83%.

With `O=c1[nH][nH]cc1-c1ccnc(NCCN2CCCC2)n1`, the “Percent Effect” value is -6.447%.

As for `CCOC(=O)CCC(=O)N1CCC(Oc2ncccc2Cl)CC1`, the “Percent Effect” value is reported as 1.106%.

Turning to `COc1ccc(C)cc1C1(CNc2cncc(Cl)n2)CCOCC1`, the “Percent Effect” value is reported as -4.03%.

Turning to `CCC1=N[C@@]2(CC[C@@H]3CN(Cc4ccc(C)cc4)C[C@@H]32)C(=O)N1C.O=C(O)C(F)(F)F`, the “Percent Effect” value is 81.5%.

`Cc1nnc2n1CCN(CCOc1ccccc1)C2`: the “Percent Effect” value is reported as 2.68%.

Regarding `Cc1nc(C)n(CC2CCCN(Cc3cccnc3)C2)n1` (stereo not drawn), the “Percent Effect” value came out at 89.08%.

Take `Clc1cnccc1N1CCC(OC2CCOCC2)CC1`: the “Percent Effect” value is listed as -17.26%.

`CN(Cc1ccccc1)C(=O)CN1CCCCC1Cn1cncn1` (stereo not drawn): the “Percent Effect” value is reported as -0.2947%.

`CN(C)C(=O)c1cccc(CCNS(C)(=O)=O)c1`: the “Percent Effect” value stood at -0.05313%.

Regarding `Cc1cnn(CC2CCCCN2Cc2nccn2CC(F)(F)F)c1` (stereo not drawn), the “Percent Effect” value was found to be 101.7%.

For `CCc1ccc(CC(=O)N2CCN(c3nccn3C)CC2)cc1`, the “Percent Effect” value is reported as 102.2%.

Turning to `CC(=O)NCCC(=O)NCC1(c2c(F)cccc2F)CCCC1`, the “Percent Effect” value came out at 8.916%.

As to `CCOc1ccc(C(=O)Nc2c(C)nc3scc(C)n3c2=O)cc1`, the “Percent Effect” value was -3.66%.

Consider `CCOc1cccc(CNc2ccccc2C(=O)OC)c1O`, for which the “Percent Effect” value is 0.1063%.

In the case of `COc1ccc2c(c1)nc1n2[C@@H](CNC(=O)c2cccnc2)COC1`, the “Percent Effect” value was determined as -6.986%.

Turning to `COc1ccc(CNc2c(C)nn(C(C)C)c2C)cc1`, the “Percent Effect” value was -4.166%.

Take `COc1ccc(N2CCN(Cc3nc(CSC)no3)CC2=O)cc1`: the “Percent Effect” value is on record as 98.96%.

With `O=C1CC(c2ccco2)c2sc(C(=O)O)c(-c3ccccc3)c2N1` (stereo not drawn), the “Percent Effect” value is 3.632%.

For `CC(C)N(C)C(=O)c1ccc(Cl)c(NC(=O)C2CCC2)c1`, the “Percent Effect” value was 2.877%.
